{
  "source": "PubChem BioAssay (Tox21)",
  "note": "Records with an inconclusive call do not appear. Where a call stands in place of a potency, no number is given. Unmarked numbers belong to inactive results. Active and inactive are the calls of the source. Calls come from the whole dose curve; as a rule, active = well fitted curve in the direction sought with a large enough effect in the repeat runs; inconclusive = weak or mixed curves; inactive = no such curve, though single readings can be large; an effect the other way counts as inactive or inconclusive.",
  "data": [
    {"experiment": "qHTS RealTime-Glo MT Cell Viability Assay in HEK293 cells - 16 hour (AID 1224872); note: nearly all actives have a fitted effect of over 50% in size; note: potency is the fitted concentration of half-maximal effect; for activity change, negative = cytotoxicity: top concentration of the series differs between compounds", "settings": "RealTime-Glo luminescence; series mostly up to 76.8 µM", "procedure,_shortened": "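Cells + reagent dispensed (600 cells/well, HEK293) → 5 h at 37 C/5% CO2 → 23 nL compound in DMSO pinned → 40 h at 37 C → luminescence read at 0, 8, 16, 24, 32, 40 h.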", "values": [
      {"smiles": "CCCC[N+](=O)[O-]", "Potency": "inactive"},
      {"smiles": "CCC1(c2ccccc2)CCC(=O)NC1=O", "note": "(centres undefined)", "Potency": "inactive"},
      {"smiles": "ClC(Cl)(Cl)Cl", "Potency": "inactive"},
      {"smiles": "CCc1ccc(C2CCNCC2)cc1", "Potency": "inactive"},
      {"smiles": "CC(C)(C)C(=O)C(Cl)Cl", "Potency": "inactive"},
      {"smiles": "CCOC(=O)NC(C)(C)Cc1ccc(Cl)cc1", "Potency": "inactive"},
      {"smiles": "C=C(Cl)CSC(=S)N(CC)CC", "Potency": "inactive"},
      {"smiles": "CN(C)CCc1c[nH]c2cccc(OP(=O)(O)O)c12", "Potency": "inactive"},
      {"smiles": "O=C1C2CC=CCC2C(=O)N1SC(Cl)(Cl)Cl", "note": "(centres undefined)", "Potency": "3.83 µM (active)"},
      {"smiles": "N[C@@H](Cc1ccc(Oc2cc(I)c(O)c(I)c2)c(I)c1)C(=O)O", "Potency": "inactive"},
      {"smiles": "Clc1ccc(C(Cl)(Cl)Cl)cn1", "Potency": "inactive"},
      {"smiles": "CCNc1nc(Cl)nc(NC(C)(C)C)n1", "Potency": "inactive"},
      {"smiles": "COc1ccc2c(C(=O)c3ccc(Cl)cc3)c(C)n(CC(=O)O)c2c1", "Potency": "inactive"},
      {"smiles": "COc1ccc(CN2CCNCC2)c(OC)c1OC", "Potency": "inactive"},
      {"smiles": "CCOP(=S)(OCC)SCCl", "Potency": "inactive"},
      {"smiles": "CC(=O)OCC1=C(C(=O)O)N2C(=O)[C@@H](N)[C@H]2SC1", "activity change, negative = cytotoxicity": "5.5% [at 15.8 µM]"},
      {"smiles": "C=CCc1cc(OC)c2c(c1)OCO2", "Potency": "inactive"},
      {"smiles": "C=C1CC[C@@]2(O)[C@H]3Cc4ccc(O)c5c4[C@@]2(CCN3CC2CC2)[C@H]1O5", "Potency": "inactive"},
      {"smiles": "[O-][Br+2]([O-])O", "Potency": "inactive"},
      {"smiles": "NNC(N)=O", "Potency": "inactive"},
      {"smiles": "CC(Cc1ccccc1)NCCCCl", "note": "(centres undefined)", "Potency": "inactive"},
      {"smiles": "CCCCCCCCSC(=O)Oc1cc(Cl)nnc1-c1ccccc1", "Potency": "inactive"}
    ]},
    {"experiment": "qHTS RealTime-Glo MT Cell Viability Assay in HepG2 cells - 8 hour (AID 1224873); note: nearly all actives have a fitted effect of over 55% in size", "settings": "RealTime-Glo luminescence; series mostly up to 76.8 µM", "procedure,_shortened": "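HepG2 cells mixed with RealTime-Glo MT reagents (NanoLuc plus cell-permeant prosubstrate) were seeded at 600 cells/well, incubated 5 h at 37 C/5% CO2, then pinned with compounds in DMSO; nonlytic luminescence tracked viability during 40 h treatment.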", "values": [
      {"smiles": "CCCC[N+](=O)[O-]", "outcome": "inactive"},
      {"smiles": "CCC1(c2ccccc2)CCC(=O)NC1=O", "note": "(centres undefined)", "outcome": "inactive"},
      {"smiles": "ClC(Cl)(Cl)Cl", "outcome": "inactive"},
      {"smiles": "CCc1ccc(C2CCNCC2)cc1", "outcome": "inactive"},
      {"smiles": "CC(C)C(C)(N)C#N", "note": "(centres undefined)", "outcome": "inactive"},
      {"smiles": "CC(C)(C)C(=O)C(Cl)Cl", "outcome": "inactive"},
      {"smiles": "CN(C)C(=O)Oc1cc(OC(=O)N(C)C)cc(C(O)CNC(C)(C)C)c1", "note": "(centres undefined)", "outcome": "inactive"},
      {"smiles": "CCOC(=O)NC(C)(C)Cc1ccc(Cl)cc1", "outcome": "inactive"},
      {"smiles": "C=C(Cl)CSC(=S)N(CC)CC", "outcome": "inactive"},
      {"smiles": "CN(C)CCc1c[nH]c2cccc(OP(=O)(O)O)c12", "outcome": "inactive"},
      {"smiles": "Cn1c(N)nc2c3cccnc3ccc21", "outcome": "inactive"},
      {"smiles": "CCNc1nc(NCC)nc(SC)n1", "outcome": "inactive"},
      {"smiles": "CCNc1nc(Cl)nc(NC(C)(C)C)n1", "outcome": "inactive"},
      {"smiles": "CCCOC(=O)c1cncn1C(C)c1ccccc1", "note": "(centres undefined)", "outcome": "inactive"},
      {"smiles": "COc1ccc(CN2CCNCC2)c(OC)c1OC", "outcome": "inactive"},
      {"smiles": "CCOP(=S)(OCC)SCCl", "outcome": "inactive"},
      {"smiles": "C=CCc1cc(OC)c2c(c1)OCO2", "outcome": "inactive"},
      {"smiles": "CC#Cc1cc(C)nc(Nc2ccccc2)n1", "outcome": "inactive"},
      {"smiles": "N#CC(Br)(Br)C(N)=O", "outcome": "inactive"},
      {"smiles": "C=C1CC[C@@]2(O)[C@H]3Cc4ccc(O)c5c4[C@@]2(CCN3CC2CC2)[C@H]1O5", "outcome": "inactive"},
      {"smiles": "CC[C@H](O)C(C[C@H](C)N(C)C)(c1ccccc1)c1ccccc1", "outcome": "inactive"},
      {"smiles": "NCC1(CC(=O)O)CCCCC1", "outcome": "inactive"},
      {"smiles": "[O-][Br+2]([O-])O", "outcome": "inactive"},
      {"smiles": "NNC(N)=O", "outcome": "inactive"},
      {"smiles": "CNC(=O)O/N=C(/CSC)C(C)(C)C", "outcome": "inactive"},
      {"smiles": "CC(Cc1ccccc1)NCCCCl", "note": "(centres undefined)", "outcome": "inactive"},
      {"smiles": "CCCCCCCCSC(=O)Oc1cc(Cl)nnc1-c1ccccc1", "outcome": "inactive"}
    ]}
  ]
}
